These results are taken from PubChem BioAssay (NCI).

Compounds without any hit were thinned out: in the full panel of roughly 83,000, 20% have a hit.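 Each cell line was grown in a 96-well plate and treated with one concentration of compound for 48 hours. Values below 10 were considered active.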 Unmarked numbers belong to inactive results. Calls of active or inactive are those of the source.

This test deals with HT29 colon. Nature of the test: NCI-60 one-dose screen, 48 h (100 = growth as untreated, 0 = no growth, -100 = all killed). The conditions noted are these: 10 µM unless noted.
For `ClCCN(CCCl)C(c1ccccc1)c1ccc(Cl)cc1` (centres undefined), the growth was 63%.
The same measure for `CCCCn1cc(C(=O)/C(C#N)=C/c2cc3ccccc3nc2Cl)c2cc(OC)ccc21`: 89.9%; for `CCCCNCCc1ccccn1`: 102%; for `CC(=O)C1C(=O)N(C)C(=O)N(C)C1=O`: 102%.
For the compound `CC1(C)N=C(N)N=C(N)N1c1cccc(C(=O)Nc2cccc(S(=O)(=O)F)c2)c1`, the growth was 109%.
The result for `C[C@]12CC[C@@H]3C4=C(CC[C@H]3[C@@H]1CC[C@@H]2O)CC(=O)CC4` reads 105%; that for `Oc1ccccc1OB(Oc1ccccc1O)N(CCCl)CCCl`, 85.9%; that for `NC(Cc1ccc2c(c1)OCO2)c1ccc2c(c1)OCO2` (centres undefined), 102%.
The same measure for `COc1ccc(-c2ccc(OC)c(OC)c2OC)cc1`: -4.61% (active).
The result for `CC1(C)N=C(N)N=C(N)N1c1ccc(CCCCc2ccc(S(=O)(=O)F)cc2)c(Cl)c1` reads 8.74% (active).
For `COc1ccc(C2=NN(c3ccccc3)C(c3sc(N(CCCl)CCCl)nc3Cl)C2)cc1` (centres undefined), the growth is 72.6%.
The same measure for `N#CC1c2ccccc2C=CN1C(=O)c1ccc(N(CCCl)CCCl)cc1` (centres undefined): 98.7%; for `CSc1ccccc1NP1(=O)OCC(C)([N+](=O)[O-])CO1` (centres undefined): 105%; for `Cc1ccc(N)cc1[As]=[As]c1cc(N)ccc1C` (centres undefined): -84.6% (active).
On to `C/C(=N/OC(=O)N(C)C)c1cc(Cl)ccc1Cl`, for which the growth was 100%.
The same measure for `CCC(C)[C@H]1O[C@]2(C=C[C@@H]1C)C[C@@H]1C[C@@H](C/C=C(\C)[C@@H](OC3C[C@H](OC)C(O[C@H]4C[C@H](OC)[C@@H](O)[C@H](C)O4)[C@H](C)O3)[C@@H](C)/C=C/C=C3\CO[C@@H]4[C@H](O)C(C)=C[C@@H](C(=O)O1)[C@]34O)O2` (some centres undefined): -63.6% (active); for `CC1(C)N=C(N)N=C(N)N1c1ccc(CCCCc2ccc(S(=O)(=O)F)cc2)cc1`: 8.88% (active); for `Cc1ccc(C(=O)C2CN(C)CCC2(O)c2ccc(C)cc2)cc1` (centres undefined): 113%.
The result for `O=S(=O)(O)c1ccc(-c2ccc([As](=O)(O)O)cc2)cc1` reads 99.1%; that for `O=C1NC(=O)C(CN2C(=O)C3(c4ccccc42)[C@H](Cl)C(=O)N3c2ccccc2)C(=O)N1` (some centres undefined), 98.3%; that for `O=[N+]([O-])c1cc([N+](=O)[O-])c(Cl)c(Cl)c1Cl`, -85.5% (active).
The same measure for `C=CCC1(CC)C(=O)NC(=S)NC1=O`: 98%; for `C/C(=N/OC(=O)N(C)C)c1ccc(Cl)cc1Cl`: 105%.
As to `CCC[CH2][Sn]([CH2]CCC)([CH2]CCC)[O]C(=O)CC`, the growth is -81.2% (active).
The same measure for `O=C(NCc1ccc([N+](=O)[O-])cc1)Nc1ccc(S(=O)(=O)F)cc1`: 91.9%; for `n1nc(-c2nonc2-c2nn[nH]n2)n[nH]1`: 107%; for `CNC(=O)Oc1ccccc1-c1ccccc1`: 101%.
The result for `CC1(C)N=C(N)N=C(N)N1c1ccc(OCCCCOc2ccc(S(=O)(=O)F)cc2)c(Cl)c1` reads 8.74% (active); that for `CCCCOC(=O)c1ccccc1C(=O)O.CCCCOC(=O)c1ccccc1C(=O)O.[Cu+2]`, 107%; that for `O=[N+]([O-])c1ccc2cnn(CSP(=S)(c3ccccc3)c3ccccc3)c2c1`, 39.6%.
The same measure for `NC(=O)C(Cl)Cl`: 116%; for `CCN(CC)c1ccc(C=C2C(=O)NC(=S)NC2=O)cc1`: 92.2%.
Consider `Clc1ccc(SSC(Cl)(Cl)Cl)cc1`, for which the growth was 101%.
The result for `[O]=[Sn]([CH]1CCCCC1)[CH]1CCCCC1` reads -52.8% (active).
Take `ClCCN(CCCl)c1nc(Cl)c(C2CC(c3ccccc3)=NN2c2ccccc2)s1` (centres undefined): the growth was 82.5%.
`CC(=O)C1CCC2C3CC=C4CC(OC(=O)Cc5ccc(N(CCCl)CCCl)cc5)CCC4(C)C3CCC12C` (centres undefined): the growth is 83.2%.
The same measure for `Cc1ccccc1O`: 110%.
`O=[N+]([O-])c1ccccc1N1CCNCC1`: the growth was 85.4%.
Regarding `CC(=O)Nc1ccc(C=C2C(=O)NC(=O)NC2=O)cc1`, the growth is 109%.
